{"source": "a collection of fitness landscapes (doi:10.1016/j.celrep.2020.107928)", "parents": {"B1": {"name": "Caulobacter ParB omega fusion; a variant is named by its letters at X, in order, B8GW30 (parent)", "chain": "MESVVVGEPGMSEGRRGLGRGLSALLGEVDAAPAQAPGEQLGGSREAPIEILQRNPDQPRRTFREEDLEDLSNSIREKGVLQPILVRPSPDTAGEYQIVAGERAWRAAQRAGLKTVPIMVRELDDLAVLEIGIIENVQRADLNVLEEALSYKVLMEKFERTQENIAQTIGKSXSHVANXMRLLXLPDEVQSYLVSGELTAXHARAIAAAADPVALAKQIIEGGLSVRETEALARKAPNLSAGKSKGGRPPRVKDTDTQALESDLSSVLGLDVSIDHRGSTGTLTITYATLEQLDDLCNRLTRGI"}}, "note": "Whole data set: some 81,000 sequences, median “one-hybrid fitness for binding NBS DNA” near -0.1, cut for the highest 2% near 0.36. The full list was thinned out, with the highest values kept by preference.", "data": [{"variants_of": "B1", "experiment": "one-hybrid fitness for binding NBS DNA (the Noc-binding site; scaled: cognate 1, non-cognate 0); higher = stronger binding", "conditions": "with NBS DNA site", "outline": "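Caulobacter ParB libraries with four specificity codons randomised were screened by bacterial one-hybrid selection in the E. coli USO strain, using a HIS3 reporter whose site lies 19 bp from the promoter. Selection ran for 48 hours at 37°C on M9 lacking histidine, with 0.1 mM IPTG and 5 mM 3-AT. Plasmids were Illumina-sequenced before and after selection, three replicate libraries were pooled, and variants with under 10 reads were dropped. Fitness is the log change in each variant's read ratio to wild type, rescaled against the cognate and non-cognate sites.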", "values": [{"variant": "CDFR", "one-hybrid fitness for binding NBS DNA": "≤ 0.2"}, {"variant": "SYFG", "one-hybrid fitness for binding NBS DNA": "≤ 0.2"}, {"variant": "LSYG", "one-hybrid fitness for binding NBS DNA": "≤ 0.2"}, {"variant": "QYKH", "one-hybrid fitness for binding NBS DNA": 0.569}, {"variant": "QYCY", "one-hybrid fitness for binding NBS DNA": "≤ 0.2"}, {"variant": "QYKG", "one-hybrid fitness for binding NBS DNA": 0.294}, {"variant": "QYWT", "one-hybrid fitness for binding NBS DNA": 0.378}, {"variant": "QYCG", "one-hybrid fitness for binding NBS DNA": "≤ 0.2"}, {"variant": "QYKM", "one-hybrid fitness for binding NBS DNA": 0.369}, {"variant": "QYCT", "one-hybrid fitness for binding NBS DNA": 0.419}, {"variant": "QYWN", "one-hybrid fitness for binding NBS DNA": "≤ 0.2"}, {"variant": "QYWY", "one-hybrid fitness for binding NBS DNA": "≤ 0.2"}, {"variant": "QYLM", "one-hybrid fitness for binding NBS DNA": "≤ 0.2"}, {"variant": "QYPM", "one-hybrid fitness for binding NBS DNA": "≤ 0.2"}, {"variant": "QYKF", "one-hybrid fitness for binding NBS DNA": 0.229}, {"variant": "LVLD", "one-hybrid fitness for binding NBS DNA": "≤ 0.2"}, {"variant": "GKTG", "one-hybrid fitness for binding NBS DNA": "≤ 0.2"}, {"variant": "TVSI", "one-hybrid fitness for binding NBS DNA": "≤ 0.2"}, {"variant": "MEAE", "one-hybrid fitness for binding NBS DNA": "≤ 0.2"}, {"variant": "YPFW", "one-hybrid fitness for binding NBS DNA": "≤ 0.2"}, {"variant": "SPYH", "one-hybrid fitness for binding NBS DNA": "≤ 0.2"}, {"variant": "HDPT", "one-hybrid fitness for binding NBS DNA": "≤ 0.2"}, {"variant": "NGHF", "one-hybrid fitness for binding NBS DNA": "≤ 0.2"}, {"variant": "GEAN", "one-hybrid fitness for binding NBS DNA": "≤ 0.2"}, {"variant": "SSSE", "one-hybrid fitness for binding NBS DNA": "≤ 0.2"}, {"variant": "QYHQ", "one-hybrid fitness for binding NBS DNA": "≤ 0.2"}, {"variant": "QYPT", "one-hybrid fitness for binding NBS DNA": 0.255}, {"variant": "QYHT", "one-hybrid fitness for binding NBS DNA": 0.417}, {"variant": "QYVT", "one-hybrid fitness for binding NBS DNA": 0.363}, {"variant": "QYYK", "one-hybrid fitness for binding NBS DNA": "≤ 0.2"}, {"variant": "QYHC", "one-hybrid fitness for binding NBS DNA": "≤ 0.2"}, {"variant": "QYKT", "one-hybrid fitness for binding NBS DNA": 0.722}, {"variant": "QYSS", "one-hybrid fitness for binding NBS DNA": 0.357}, {"variant": "QYKK", "one-hybrid fitness for binding NBS DNA": 0.398}, {"variant": "QYST", "one-hybrid fitness for binding NBS DNA": 0.413}, {"variant": "QYRK", "one-hybrid fitness for binding NBS DNA": 0.36}, {"variant": "QYSH", "one-hybrid fitness for binding NBS DNA": "≤ 0.2"}, {"variant": "VTAR", "one-hybrid fitness for binding NBS DNA": "≤ 0.2"}, {"variant": "SYLG", "one-hybrid fitness for binding NBS DNA": "≤ 0.2"}, {"variant": "HAQP", "one-hybrid fitness for binding NBS DNA": "≤ 0.2"}, {"variant": "GPML", "one-hybrid fitness for binding NBS DNA": "≤ 0.2"}, {"variant": "SDVP", "one-hybrid fitness for binding NBS DNA": "≤ 0.2"}, {"variant": "IIPF", "one-hybrid fitness for binding NBS DNA": "≤ 0.2"}, {"variant": "PDHK", "one-hybrid fitness for binding NBS DNA": "≤ 0.2"}, {"variant": "MVPA", "one-hybrid fitness for binding NBS DNA": "≤ 0.2"}, {"variant": "MAQR", "one-hybrid fitness for binding NBS DNA": "≤ 0.2"}, {"variant": "QYAS", "one-hybrid fitness for binding NBS DNA": 0.327}, {"variant": "QYFT", "one-hybrid fitness for binding NBS DNA": 0.335}, {"variant": "QYRT", "one-hybrid fitness for binding NBS DNA": 0.733}, {"variant": "QYRM", "one-hybrid fitness for binding NBS DNA": 0.394}, {"variant": "QYAT", "one-hybrid fitness for binding NBS DNA": 0.427}, {"variant": "QYKP", "one-hybrid fitness for binding NBS DNA": 0.232}, {"variant": "QYIT", "one-hybrid fitness for binding NBS DNA": 0.355}, {"variant": "QYKD", "one-hybrid fitness for binding NBS DNA": 0.212}, {"variant": "QYYT", "one-hybrid fitness for binding NBS DNA": 0.352}, {"variant": "QYDM", "one-hybrid fitness for binding NBS DNA": "≤ 0.2"}, {"variant": "QYYM", "one-hybrid fitness for binding NBS DNA": "≤ 0.2"}, {"variant": "QYKS", "one-hybrid fitness for binding NBS DNA": 0.643}, {"variant": "SPCH", "one-hybrid fitness for binding NBS DNA": "≤ 0.2"}, {"variant": "YMAS", "one-hybrid fitness for binding NBS DNA": "≤ 0.2"}, {"variant": "ELYR", "one-hybrid fitness for binding NBS DNA": "≤ 0.2"}, {"variant": "YQKG", "one-hybrid fitness for binding NBS DNA": "≤ 0.2"}, {"variant": "QERT", "one-hybrid fitness for binding NBS DNA": "≤ 0.2"}, {"variant": "TNGI", "one-hybrid fitness for binding NBS DNA": "≤ 0.2"}, {"variant": "RKAS", "one-hybrid fitness for binding NBS DNA": 0.597}, {"variant": "RKFN", "one-hybrid fitness for binding NBS DNA": "≤ 0.2"}, {"variant": "RKAD", "one-hybrid fitness for binding NBS DNA": "≤ 0.2"}, {"variant": "RKAP", "one-hybrid fitness for binding NBS DNA": "≤ 0.2"}, {"variant": "RKFS", "one-hybrid fitness for binding NBS DNA": 0.435}, {"variant": "RKFP", "one-hybrid fitness for binding NBS DNA": "≤ 0.2"}, {"variant": "EDSG", "one-hybrid fitness for binding NBS DNA": "≤ 0.2"}, {"variant": "VTLK", "one-hybrid fitness for binding NBS DNA": "≤ 0.2"}, {"variant": "ISMT", "one-hybrid fitness for binding NBS DNA": "≤ 0.2"}, {"variant": "SRDR", "one-hybrid fitness for binding NBS DNA": "≤ 0.2"}, {"variant": "QSDN", "one-hybrid fitness for binding NBS DNA": "≤ 0.2"}, {"variant": "QPRN", "one-hybrid fitness for binding NBS DNA": "≤ 0.2"}, {"variant": "QCRN", "one-hybrid fitness for binding NBS DNA": 0.482}, {"variant": "QSYN", "one-hybrid fitness for binding NBS DNA": "≤ 0.2"}, {"variant": "QCYN", "one-hybrid fitness for binding NBS DNA": "≤ 0.2"}, {"variant": "QSRN", "one-hybrid fitness for binding NBS DNA": 0.374}, {"variant": "KTCN", "one-hybrid fitness for binding NBS DNA": "≤ 0.2"}, {"variant": "LIAD", "one-hybrid fitness for binding NBS DNA": "≤ 0.2"}, {"variant": "LNLA", "one-hybrid fitness for binding NBS DNA": "≤ 0.2"}, {"variant": "QQDI", "one-hybrid fitness for binding NBS DNA": "≤ 0.2"}, {"variant": "QQRI", "one-hybrid fitness for binding NBS DNA": 0.383}, {"variant": "QQVI", "one-hybrid fitness for binding NBS DNA": "≤ 0.2"}, {"variant": "QQFI", "one-hybrid fitness for binding NBS DNA": "≤ 0.2"}, {"variant": "QQYI", "one-hybrid fitness for binding NBS DNA": "≤ 0.2"}, {"variant": "QQKI", "one-hybrid fitness for binding NBS DNA": 0.399}, {"variant": "ESLH", "one-hybrid fitness for binding NBS DNA": "≤ 0.2"}, {"variant": "QARH", "one-hybrid fitness for binding NBS DNA": 0.529}, {"variant": "QAYS", "one-hybrid fitness for binding NBS DNA": 0.305}, {"variant": "QARN", "one-hybrid fitness for binding NBS DNA": 0.349}, {"variant": "QAYH", "one-hybrid fitness for binding NBS DNA": "≤ 0.2"}, {"variant": "QARS", "one-hybrid fitness for binding NBS DNA": 0.644}, {"variant": "QAIS", "one-hybrid fitness for binding NBS DNA": "≤ 0.2"}, {"variant": "TNFS", "one-hybrid fitness for binding NBS DNA": "≤ 0.2"}]}]}
